The values below come from ChEMBL document CHEMBL1961873, “Compounds: GSK PKIS; Assays: Nanosyn kinase panel” (2012).

In general, inhibition refers to the relative decrease from the control value, in per cent.

SMILES strings stand for the structures.

For test [1], the target named is Protein kinase C gamma type (Homo sapiens) (UniProt P05129). As to conditions: at 1 µM.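 Also: each value is an averaged percent inhibition of the enzyme.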
The target in test [2] is T1, Protein kinase C iota type (Homo sapiens) (UniProt P41743).
T1 sequence (whole entry): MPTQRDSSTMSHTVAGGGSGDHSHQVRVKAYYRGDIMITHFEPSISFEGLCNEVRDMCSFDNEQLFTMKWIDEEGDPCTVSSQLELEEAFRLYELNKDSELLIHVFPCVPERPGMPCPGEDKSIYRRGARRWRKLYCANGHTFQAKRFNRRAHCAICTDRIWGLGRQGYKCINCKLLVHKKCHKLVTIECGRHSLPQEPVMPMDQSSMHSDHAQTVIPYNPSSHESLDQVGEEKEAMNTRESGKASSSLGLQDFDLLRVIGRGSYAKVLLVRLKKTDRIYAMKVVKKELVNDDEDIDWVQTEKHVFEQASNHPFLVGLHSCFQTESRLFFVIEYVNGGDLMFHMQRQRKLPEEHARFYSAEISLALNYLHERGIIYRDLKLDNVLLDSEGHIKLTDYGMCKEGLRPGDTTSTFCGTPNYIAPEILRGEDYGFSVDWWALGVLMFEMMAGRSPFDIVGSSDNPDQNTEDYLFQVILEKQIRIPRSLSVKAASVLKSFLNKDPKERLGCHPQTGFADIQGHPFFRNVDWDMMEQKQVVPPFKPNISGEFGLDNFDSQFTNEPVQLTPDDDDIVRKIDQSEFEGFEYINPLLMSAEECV
Conditions: at 0.1 µM.

The target of test [3] is T1, Protein kinase C iota type (Homo sapiens). As to conditions: at 1 µM.
The target in test [4] is Protein kinase C theta type (Homo sapiens) (UniProt Q04759). Conditions: at 0.1 µM.
For test [5] the target is unchanged. Conditions: at 1 µM.
Test [6] concerns the target Protein kinase C beta type (Homo sapiens) (UniProt P05771). As to conditions: at 0.1 µM.
Test [7] shares this target. As to conditions: at 1 µM.
Test [8] has as its target T2, Serine/threonine-protein kinase D1 (Homo sapiens) (UniProt Q15139).
T2 sequence (whole entry): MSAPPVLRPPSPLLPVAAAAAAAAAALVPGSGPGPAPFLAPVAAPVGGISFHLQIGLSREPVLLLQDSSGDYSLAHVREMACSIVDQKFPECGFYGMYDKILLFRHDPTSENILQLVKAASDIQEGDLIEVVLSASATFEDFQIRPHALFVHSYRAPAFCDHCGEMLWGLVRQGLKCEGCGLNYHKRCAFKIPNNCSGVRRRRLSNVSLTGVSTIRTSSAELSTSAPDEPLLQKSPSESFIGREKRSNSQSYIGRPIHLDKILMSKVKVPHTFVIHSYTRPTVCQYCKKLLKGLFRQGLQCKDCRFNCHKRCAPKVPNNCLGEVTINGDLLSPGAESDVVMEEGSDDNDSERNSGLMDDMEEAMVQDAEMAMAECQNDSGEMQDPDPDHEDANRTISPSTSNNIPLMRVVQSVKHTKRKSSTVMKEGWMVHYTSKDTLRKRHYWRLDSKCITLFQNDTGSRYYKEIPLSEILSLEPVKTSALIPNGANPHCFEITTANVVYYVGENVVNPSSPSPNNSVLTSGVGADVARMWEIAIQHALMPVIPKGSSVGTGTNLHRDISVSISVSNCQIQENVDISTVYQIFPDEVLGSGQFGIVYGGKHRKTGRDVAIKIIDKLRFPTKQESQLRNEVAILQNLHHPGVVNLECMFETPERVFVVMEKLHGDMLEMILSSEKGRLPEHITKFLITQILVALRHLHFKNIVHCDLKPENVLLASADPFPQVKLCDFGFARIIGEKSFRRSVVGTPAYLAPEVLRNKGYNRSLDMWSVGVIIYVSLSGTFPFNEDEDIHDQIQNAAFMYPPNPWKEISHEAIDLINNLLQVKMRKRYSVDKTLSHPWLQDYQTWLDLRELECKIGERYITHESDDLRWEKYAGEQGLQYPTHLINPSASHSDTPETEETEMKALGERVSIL
As to conditions: at 0.1 µM.

Test [9] deals with T2, Serine/threonine-protein kinase D1 (Homo sapiens). Conditions: at 1 µM.
The target in test [10] is T3, Serine/threonine-protein kinase D2 (Homo sapiens) (UniProt Q9BZL6).
T3 sequence (whole entry): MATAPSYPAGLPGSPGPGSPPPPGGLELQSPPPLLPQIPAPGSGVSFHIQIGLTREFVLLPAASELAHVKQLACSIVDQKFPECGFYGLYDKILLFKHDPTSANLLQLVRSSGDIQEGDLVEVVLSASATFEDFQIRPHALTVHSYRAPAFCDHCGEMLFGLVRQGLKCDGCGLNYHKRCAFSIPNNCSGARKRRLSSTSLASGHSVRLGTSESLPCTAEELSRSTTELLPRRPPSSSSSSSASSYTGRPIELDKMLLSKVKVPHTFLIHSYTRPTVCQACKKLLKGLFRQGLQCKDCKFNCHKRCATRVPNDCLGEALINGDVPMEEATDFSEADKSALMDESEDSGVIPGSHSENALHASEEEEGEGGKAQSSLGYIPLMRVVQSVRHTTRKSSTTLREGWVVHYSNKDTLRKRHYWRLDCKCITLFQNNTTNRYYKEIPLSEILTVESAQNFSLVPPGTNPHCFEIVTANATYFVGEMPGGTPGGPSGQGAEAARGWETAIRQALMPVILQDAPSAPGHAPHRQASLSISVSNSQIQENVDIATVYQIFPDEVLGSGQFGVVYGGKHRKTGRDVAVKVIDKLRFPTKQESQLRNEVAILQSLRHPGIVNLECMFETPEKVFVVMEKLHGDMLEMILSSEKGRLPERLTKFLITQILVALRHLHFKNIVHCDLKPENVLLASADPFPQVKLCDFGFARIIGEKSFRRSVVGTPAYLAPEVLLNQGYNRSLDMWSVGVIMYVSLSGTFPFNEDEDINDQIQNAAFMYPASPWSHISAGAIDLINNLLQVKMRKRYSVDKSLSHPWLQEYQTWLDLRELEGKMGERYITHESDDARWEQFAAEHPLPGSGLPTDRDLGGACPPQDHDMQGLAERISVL
Conditions: at 0.1 µM.

For test [11], the target named is T3, Serine/threonine-protein kinase D2 (Homo sapiens). As to conditions: at 1 µM.
The target in test [12] is T4, Serine/threonine-protein kinase D3 (Homo sapiens) (UniProt O94806).
T4 sequence (whole entry): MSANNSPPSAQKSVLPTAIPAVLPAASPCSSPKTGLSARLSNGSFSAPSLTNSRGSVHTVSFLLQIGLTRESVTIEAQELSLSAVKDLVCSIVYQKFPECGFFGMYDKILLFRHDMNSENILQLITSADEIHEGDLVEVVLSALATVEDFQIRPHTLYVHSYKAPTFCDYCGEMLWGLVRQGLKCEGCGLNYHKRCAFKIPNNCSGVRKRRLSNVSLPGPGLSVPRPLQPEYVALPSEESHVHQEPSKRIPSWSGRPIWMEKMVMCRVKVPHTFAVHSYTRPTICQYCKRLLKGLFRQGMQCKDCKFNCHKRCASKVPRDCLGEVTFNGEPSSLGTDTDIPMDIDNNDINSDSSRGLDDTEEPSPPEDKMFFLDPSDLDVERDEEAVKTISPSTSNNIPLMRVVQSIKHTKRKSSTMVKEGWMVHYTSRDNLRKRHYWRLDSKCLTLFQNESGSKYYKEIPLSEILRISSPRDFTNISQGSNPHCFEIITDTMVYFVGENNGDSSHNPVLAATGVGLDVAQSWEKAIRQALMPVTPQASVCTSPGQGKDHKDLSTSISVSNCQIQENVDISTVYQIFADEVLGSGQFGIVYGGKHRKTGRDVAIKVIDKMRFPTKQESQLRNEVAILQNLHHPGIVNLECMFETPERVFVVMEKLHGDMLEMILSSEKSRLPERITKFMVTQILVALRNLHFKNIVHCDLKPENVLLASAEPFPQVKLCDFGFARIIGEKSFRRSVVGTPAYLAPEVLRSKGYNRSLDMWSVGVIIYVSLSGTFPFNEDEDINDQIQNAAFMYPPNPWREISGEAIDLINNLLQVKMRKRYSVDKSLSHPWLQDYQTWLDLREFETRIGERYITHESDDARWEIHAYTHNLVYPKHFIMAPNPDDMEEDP
Conditions: at 0.1 µM.

For test [13], the target named is T4, Serine/threonine-protein kinase D3 (Homo sapiens). As to conditions: at 1 µM.
The target of test [14] is T5, cGMP-dependent protein kinase 1 (Homo sapiens) (UniProt Q13976).
T5 sequence (whole entry): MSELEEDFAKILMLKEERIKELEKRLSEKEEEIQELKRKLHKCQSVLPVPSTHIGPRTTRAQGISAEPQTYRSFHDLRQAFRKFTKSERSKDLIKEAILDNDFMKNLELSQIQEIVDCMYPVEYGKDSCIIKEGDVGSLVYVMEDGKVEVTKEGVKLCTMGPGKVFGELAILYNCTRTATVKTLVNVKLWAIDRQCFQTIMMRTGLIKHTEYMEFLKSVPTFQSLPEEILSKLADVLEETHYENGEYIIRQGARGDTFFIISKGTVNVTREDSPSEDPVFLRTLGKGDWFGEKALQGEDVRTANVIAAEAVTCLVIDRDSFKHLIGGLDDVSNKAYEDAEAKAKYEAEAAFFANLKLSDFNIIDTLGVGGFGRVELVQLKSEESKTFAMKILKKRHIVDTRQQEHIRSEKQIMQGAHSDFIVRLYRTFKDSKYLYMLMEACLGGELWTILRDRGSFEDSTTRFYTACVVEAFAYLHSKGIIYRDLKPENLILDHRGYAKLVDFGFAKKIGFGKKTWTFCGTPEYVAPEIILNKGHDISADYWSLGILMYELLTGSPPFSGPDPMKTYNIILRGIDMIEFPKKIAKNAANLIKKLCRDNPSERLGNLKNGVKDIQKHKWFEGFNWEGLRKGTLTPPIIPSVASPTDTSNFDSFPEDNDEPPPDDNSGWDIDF
Conditions: at 0.1 µM.

The target of test [15] is T5, cGMP-dependent protein kinase 1 (Homo sapiens). Conditions: at 1 µM.
The target in test [16] is T6, cGMP-dependent protein kinase 2 (Homo sapiens) (UniProt Q13237).
T6 sequence (whole entry): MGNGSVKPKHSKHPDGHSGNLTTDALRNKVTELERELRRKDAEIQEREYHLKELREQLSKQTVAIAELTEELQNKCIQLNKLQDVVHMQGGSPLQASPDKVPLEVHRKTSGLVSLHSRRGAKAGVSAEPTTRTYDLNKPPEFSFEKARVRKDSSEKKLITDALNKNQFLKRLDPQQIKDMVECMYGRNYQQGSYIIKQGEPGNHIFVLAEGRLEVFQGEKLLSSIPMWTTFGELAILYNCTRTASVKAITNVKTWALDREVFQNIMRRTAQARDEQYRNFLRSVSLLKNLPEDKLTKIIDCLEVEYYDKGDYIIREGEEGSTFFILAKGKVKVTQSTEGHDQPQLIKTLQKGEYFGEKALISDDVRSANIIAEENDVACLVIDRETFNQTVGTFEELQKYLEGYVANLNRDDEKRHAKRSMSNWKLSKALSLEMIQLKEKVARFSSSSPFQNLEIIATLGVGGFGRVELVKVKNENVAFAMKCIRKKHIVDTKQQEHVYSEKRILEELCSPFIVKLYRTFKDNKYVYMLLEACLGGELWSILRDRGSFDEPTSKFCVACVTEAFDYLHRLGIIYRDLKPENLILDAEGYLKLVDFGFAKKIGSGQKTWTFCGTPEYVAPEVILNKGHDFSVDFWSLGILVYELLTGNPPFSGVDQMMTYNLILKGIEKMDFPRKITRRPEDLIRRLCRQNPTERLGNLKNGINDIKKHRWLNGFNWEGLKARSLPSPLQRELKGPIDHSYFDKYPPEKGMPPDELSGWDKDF
As to conditions: at 0.1 µM.

Test [17] has as its target T6, cGMP-dependent protein kinase 2 (Homo sapiens). Conditions: at 1 µM.
The target of test [18] is T7, cAMP-dependent protein kinase catalytic subunit PRKX (Homo sapiens) (UniProt P51817).
T7 sequence (whole entry): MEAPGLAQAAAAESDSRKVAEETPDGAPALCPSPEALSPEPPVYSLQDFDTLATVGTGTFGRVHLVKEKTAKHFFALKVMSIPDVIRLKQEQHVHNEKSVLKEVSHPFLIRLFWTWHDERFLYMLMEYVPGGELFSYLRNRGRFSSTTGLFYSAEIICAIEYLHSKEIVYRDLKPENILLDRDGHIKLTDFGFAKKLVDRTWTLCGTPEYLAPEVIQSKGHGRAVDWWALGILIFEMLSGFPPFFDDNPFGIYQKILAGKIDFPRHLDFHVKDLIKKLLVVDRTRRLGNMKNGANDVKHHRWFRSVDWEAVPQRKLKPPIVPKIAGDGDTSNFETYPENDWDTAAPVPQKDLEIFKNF
As to conditions: at 0.1 µM.

Test [19] has as its target T7, cAMP-dependent protein kinase catalytic subunit PRKX (Homo sapiens). As to conditions: at 1 µM.
Test [20] addresses Rho-associated protein kinase 1 (Homo sapiens) (UniProt Q13464). As to conditions: at 0.1 µM.

Chain of Protein kinase C beta type (Homo sapiens) (P05771 2-671 limits assumed): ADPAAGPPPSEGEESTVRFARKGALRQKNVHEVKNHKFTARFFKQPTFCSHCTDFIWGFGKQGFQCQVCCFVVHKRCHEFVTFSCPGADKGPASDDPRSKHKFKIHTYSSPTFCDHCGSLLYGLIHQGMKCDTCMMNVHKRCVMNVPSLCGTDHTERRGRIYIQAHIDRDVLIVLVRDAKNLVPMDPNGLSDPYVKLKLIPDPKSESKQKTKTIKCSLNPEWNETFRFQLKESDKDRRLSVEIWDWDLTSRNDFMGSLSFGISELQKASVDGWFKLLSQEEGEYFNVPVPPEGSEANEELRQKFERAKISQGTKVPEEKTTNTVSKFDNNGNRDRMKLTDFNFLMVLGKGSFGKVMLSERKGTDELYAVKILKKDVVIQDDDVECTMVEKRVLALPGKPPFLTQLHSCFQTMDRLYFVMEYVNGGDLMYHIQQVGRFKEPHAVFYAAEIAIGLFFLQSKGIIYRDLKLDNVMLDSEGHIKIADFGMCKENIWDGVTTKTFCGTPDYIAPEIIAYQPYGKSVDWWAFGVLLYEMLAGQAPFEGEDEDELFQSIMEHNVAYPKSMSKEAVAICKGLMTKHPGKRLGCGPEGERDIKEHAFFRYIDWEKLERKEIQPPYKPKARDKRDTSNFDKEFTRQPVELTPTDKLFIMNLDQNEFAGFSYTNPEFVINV
Chain of Protein kinase C theta type (Homo sapiens) (Q04759 whole entry, looked up): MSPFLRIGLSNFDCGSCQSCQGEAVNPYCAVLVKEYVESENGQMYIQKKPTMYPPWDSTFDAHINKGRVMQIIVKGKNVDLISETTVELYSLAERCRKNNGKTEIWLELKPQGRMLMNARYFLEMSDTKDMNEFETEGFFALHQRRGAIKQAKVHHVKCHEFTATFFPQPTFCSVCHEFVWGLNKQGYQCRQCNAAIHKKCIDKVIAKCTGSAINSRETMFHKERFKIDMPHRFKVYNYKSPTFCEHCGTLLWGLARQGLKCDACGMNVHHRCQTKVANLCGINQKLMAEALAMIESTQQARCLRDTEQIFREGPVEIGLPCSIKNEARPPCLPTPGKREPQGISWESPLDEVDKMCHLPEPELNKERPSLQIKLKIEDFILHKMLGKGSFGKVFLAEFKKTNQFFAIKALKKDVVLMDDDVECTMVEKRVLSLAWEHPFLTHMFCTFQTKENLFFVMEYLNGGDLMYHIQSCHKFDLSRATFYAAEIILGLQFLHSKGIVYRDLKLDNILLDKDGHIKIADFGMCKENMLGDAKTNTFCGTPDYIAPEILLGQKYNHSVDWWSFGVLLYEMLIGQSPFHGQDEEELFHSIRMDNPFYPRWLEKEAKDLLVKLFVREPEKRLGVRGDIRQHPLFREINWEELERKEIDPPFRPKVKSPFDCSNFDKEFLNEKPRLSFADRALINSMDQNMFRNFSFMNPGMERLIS
Chain of Rho-associated protein kinase 1 (Homo sapiens) (Q13464 2-1354 limits assumed): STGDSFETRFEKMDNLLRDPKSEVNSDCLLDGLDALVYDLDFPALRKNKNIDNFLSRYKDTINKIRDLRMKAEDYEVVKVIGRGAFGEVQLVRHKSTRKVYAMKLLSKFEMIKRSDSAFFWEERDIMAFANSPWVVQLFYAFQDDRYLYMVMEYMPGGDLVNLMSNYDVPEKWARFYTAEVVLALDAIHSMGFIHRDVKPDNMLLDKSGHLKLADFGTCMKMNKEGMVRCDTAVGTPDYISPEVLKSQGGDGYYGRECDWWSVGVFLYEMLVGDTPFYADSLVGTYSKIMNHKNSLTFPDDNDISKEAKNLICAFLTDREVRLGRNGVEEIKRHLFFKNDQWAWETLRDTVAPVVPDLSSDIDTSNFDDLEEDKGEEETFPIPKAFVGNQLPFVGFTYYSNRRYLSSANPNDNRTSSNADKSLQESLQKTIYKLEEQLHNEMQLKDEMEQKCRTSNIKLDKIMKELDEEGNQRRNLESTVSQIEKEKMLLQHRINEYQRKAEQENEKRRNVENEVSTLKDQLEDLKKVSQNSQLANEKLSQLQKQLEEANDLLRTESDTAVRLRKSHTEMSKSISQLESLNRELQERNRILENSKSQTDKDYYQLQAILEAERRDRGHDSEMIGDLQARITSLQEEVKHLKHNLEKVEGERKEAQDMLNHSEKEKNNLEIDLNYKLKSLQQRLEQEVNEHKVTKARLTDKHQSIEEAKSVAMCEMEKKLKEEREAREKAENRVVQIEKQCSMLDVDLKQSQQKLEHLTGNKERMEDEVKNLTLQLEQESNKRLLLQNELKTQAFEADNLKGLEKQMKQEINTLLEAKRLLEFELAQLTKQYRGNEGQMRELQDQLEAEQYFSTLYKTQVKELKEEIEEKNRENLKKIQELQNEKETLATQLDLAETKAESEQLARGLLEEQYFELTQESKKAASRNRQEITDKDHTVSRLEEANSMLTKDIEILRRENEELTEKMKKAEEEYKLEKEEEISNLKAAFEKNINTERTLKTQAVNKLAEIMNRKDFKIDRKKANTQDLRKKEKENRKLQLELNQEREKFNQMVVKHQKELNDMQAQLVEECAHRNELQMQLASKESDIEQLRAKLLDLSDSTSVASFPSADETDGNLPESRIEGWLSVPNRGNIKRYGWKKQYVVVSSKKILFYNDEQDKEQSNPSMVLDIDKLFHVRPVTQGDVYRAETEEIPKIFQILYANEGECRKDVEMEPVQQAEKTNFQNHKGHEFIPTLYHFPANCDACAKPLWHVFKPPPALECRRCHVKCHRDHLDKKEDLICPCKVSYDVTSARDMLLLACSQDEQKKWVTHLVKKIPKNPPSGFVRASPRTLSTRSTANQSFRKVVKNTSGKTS

In the case of `NS(=O)(=O)c1ccc(N/N=C2\C(=O)Nc3cccc(CCc4ccncc4)c32)cc1`, the inhibition in test [1] is -0.16%; in test [2] it was 0.18%; in test [3], 1.06%; in [4], 0.33%; in test [5], -0.34%; in test [6], -0.03%. Further, the inhibition was 0.05% in test [7]; 1.18% in test [8]; 1.94% in test [9]; 0.05% in test [10]; 0.82% in [11]; 0.3% in [12]. Besides, the inhibition is 0.91% in [13]; 0.22% in [14]; -0.46% in test [15]; -0.44% in [16]; -0.5% in test [17]; 0.12% in test [18]. The inhibition was 0.09% in [19] and 0.65% in test [20].

With `COc1ccc(Nc2ncc(-c3ccccc3)o2)cc1OC`, the inhibition in test [1] was 1.49%; in test [2], -0.08%; in [3], 0.61%; in test [4], -0.85%; in [5], -0.93%; in test [6], -0.24%. The inhibition in test [7] is 1.4%; in test [8], 0.41%; in [9], 2.5%; in test [10] it was 0.6%; in [11] it was 3.42%; in test [12] it was 0.5%. Besides, the inhibition was 2.14% in test [13]; 0.71% in [14]; 3.32% in [15]; 0.93% in test [16]; 3.83% in test [17]; -0.11% in [18]. Further, the inhibition is -0.56% in [19] and -0.21% in test [20].
